PubChem BioAssay (NCI)
About 83,000 compounds went through this panel and 20% of them were active in at least one assay; those are over-represented in the sample as a whole.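 Percent growth is the endpoint: 0 to 100 indicates growth inhibition (40 means 60% inhibition), 0 means no net growth, and negative values indicate cell death.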 Active and inactive are the calls of the source. How the source made its calls: active means growth percent below 10; inactive means the rest.

Key:
Experiment in all cases: NCI-60 one-dose screen, 48 h (100 = growth as untreated, 0 = no growth, -100 = all killed)
Conditions in all cases: 10 µM unless noted
HCT-15 colon = system: HCT-15 colon
HT29 colon = system: HT29 colon
SNB-75 CNS = system: SNB-75 CNS
SNB-19 CNS = system: SNB-19 CNS
U251 CNS = system: U251 CNS
PC-3 prostate = system: PC-3 prostate
SK-MEL-5 melanoma = system: SK-MEL-5 melanoma
UACC-62 melanoma = system: UACC-62 melanoma
LOX IMVI melanoma = system: LOX IMVI melanoma
SK-MEL-28 melanoma = system: SK-MEL-28 melanoma

Measured: growth

COc1ccc2nc(-c3ccc(OC)c(OC)c3)cc(-c3nnc(SCC(=O)Nc4ccc(/C(C)=N\O)cc4)n3-c3ccccc3)c2c1
active: LOX IMVI melanoma -28.1%
inactive: HCT-15 colon 76.2% | HT29 colon 89.2% | SNB-75 CNS 77.3% | SNB-19 CNS 84.3% | U251 CNS 78.3% | PC-3 prostate 60.7% | SK-MEL-5 melanoma 71.7% | UACC-62 melanoma 71.1% | SK-MEL-28 melanoma 111%

CN(C)C1=NCCN1
inactive: HCT-15 colon 108% | HT29 colon 88.3% | SNB-75 CNS 75.8% | SNB-19 CNS 111% | U251 CNS 96.9% | PC-3 prostate 80% | SK-MEL-5 melanoma 103% | UACC-62 melanoma 102% | LOX IMVI melanoma 99.2% | SK-MEL-28 melanoma 113%

O=C(Nc1cccc(-c2cccc(F)c2)c1)C1CCN(Cc2cccc3cccnc23)CC1
active: HT29 colon 0.443% | UACC-62 melanoma -44.8% | LOX IMVI melanoma 3.29% | SK-MEL-28 melanoma -40.2%
inactive: HCT-15 colon 19.5% | SNB-75 CNS 53.6% | SNB-19 CNS 77% | U251 CNS 44.4% | PC-3 prostate 51.1% | SK-MEL-5 melanoma 35.2%

O=C(Nc1cc(Br)ccn1)c1cc2cc(Nc3nc(-c4ccccc4)nc4ccccc34)ccc2oc1=O
inactive: HCT-15 colon 107% | HT29 colon 104% | SNB-75 CNS 92.3% | SNB-19 CNS 107% | U251 CNS 107% | PC-3 prostate 93.6% | SK-MEL-5 melanoma 101% | UACC-62 melanoma 103% | LOX IMVI melanoma 83.8% | SK-MEL-28 melanoma 114%

Cc1ccc(C(=O)/C(=C/c2ccc([N+](=O)[O-])cc2)S(=O)Cc2ccccc2)cc1 (stereo not given)
active: HCT-15 colon -8.82% | HT29 colon -21% | PC-3 prostate -0.822% | UACC-62 melanoma -54.9% | LOX IMVI melanoma -82.1%
inactive: SNB-75 CNS 43.4% | SNB-19 CNS 34.8% | U251 CNS 13.4% | SK-MEL-5 melanoma 37.8% | SK-MEL-28 melanoma 17.1%

CCOC(=O)C1=C(C)n2nc(CC#N)c(C#N)c2NC1c1ccc(CC)cc1 (stereo not given)
inactive: HCT-15 colon 99.6% | HT29 colon 107% | SNB-75 CNS 88.5% | SNB-19 CNS 106% | U251 CNS 101% | PC-3 prostate 90.8% | SK-MEL-5 melanoma 96.6% | UACC-62 melanoma 94.5% | LOX IMVI melanoma 92.7% | SK-MEL-28 melanoma 103%

COCCOCCOCc1n(Cc2ccc3ccccc3c2)c2ccccc2[n+]1Cc1ccc2ccccc2c1
active: HT29 colon -5.47% | SNB-75 CNS -4.1% | PC-3 prostate 5.49% | SK-MEL-5 melanoma -91.9% | UACC-62 melanoma -29.6% | LOX IMVI melanoma -26.6%
inactive: HCT-15 colon 88.4% | SNB-19 CNS 23% | U251 CNS 12.4% | SK-MEL-28 melanoma 16.8%

CN(C)CSc1nc2ccccc2s1
inactive: HCT-15 colon 97.9% | HT29 colon 95% | SNB-75 CNS 75.2% | SNB-19 CNS 110% | U251 CNS 103% | PC-3 prostate 74.8% | SK-MEL-5 melanoma 96.9% | UACC-62 melanoma 95.9% | LOX IMVI melanoma 90% | SK-MEL-28 melanoma 108%

COc1cc(F)c(-c2nc3c(C)cccc3n2Cc2c(F)cccc2F)c(F)c1
inactive: HCT-15 colon 81.9% | HT29 colon 70.1% | SNB-75 CNS 71.5% | SNB-19 CNS 91.6% | U251 CNS 83.6% | PC-3 prostate 64.2% | SK-MEL-5 melanoma 85.6% | UACC-62 melanoma 64.5% | LOX IMVI melanoma 87.8% | SK-MEL-28 melanoma 98.7%

N#Cc1c(-c2ccc(F)cc2)c(C#N)c2c(C#N)c(N)nn2c1N
inactive: HCT-15 colon 106% | HT29 colon 98.7% | SNB-75 CNS 87.8% | SNB-19 CNS 108% | U251 CNS 94.7% | PC-3 prostate 77.4% | SK-MEL-5 melanoma 96.8% | UACC-62 melanoma 105% | LOX IMVI melanoma 89.9% | SK-MEL-28 melanoma 111%

OCCNc1nc(NCCO)nc(Nc2ccc(C3=NN(c4cc(Cl)cc(Cl)c4)C(c4ccccc4)C3)cc2)n1 (stereo not given)
inactive: HCT-15 colon 27.5% | SNB-75 CNS 52.5% | SNB-19 CNS 58.7% | U251 CNS 27.2% | PC-3 prostate 24.5% | SK-MEL-5 melanoma 51.7% | UACC-62 melanoma 20.9% | SK-MEL-28 melanoma 49.9%
active: HT29 colon 9.1% | LOX IMVI melanoma -36.9%

NC(=O)c1ccc(C2C3=C(CCCC3=O)OC3=C2C(=O)c2ccccc2C3=O)cc1 (stereo not given)
active: SNB-75 CNS -1.57% | U251 CNS 0.896% | SK-MEL-5 melanoma -93.9% | UACC-62 melanoma -38.8% | LOX IMVI melanoma -19.3%
inactive: HCT-15 colon 53.8% | HT29 colon 29.7% | SNB-19 CNS 49.6% | PC-3 prostate 12.3% | SK-MEL-28 melanoma 59.6%

COc1ccc(/C=C/C(=O)C(CC2CCC2)C(=O)/C=C/c2ccc(OC)c(OC)c2)cc1OC
inactive: SNB-75 CNS 64.7%
active: HCT-15 colon -35.4% | HT29 colon -51.1% | SNB-19 CNS -13.1% | U251 CNS -68.8% | PC-3 prostate -8.3% | SK-MEL-5 melanoma -76.6% | UACC-62 melanoma -65.5% | LOX IMVI melanoma -75.4% | SK-MEL-28 melanoma -4.06%

CC(=O)OCC1SC(OC(C)=O)C(NC(=O)/C=C/CCl)C(OC(C)=O)C1OC(C)=O (stereo not given)
inactive: HCT-15 colon 100% | HT29 colon 102% | SNB-75 CNS 93.8% | SNB-19 CNS 111% | U251 CNS 90.6% | PC-3 prostate 86.8% | SK-MEL-5 melanoma 87.7% | UACC-62 melanoma 98% | LOX IMVI melanoma 93.4% | SK-MEL-28 melanoma 112%

Nc1cccc(C(=O)Nc2ccc3c(O)c(N=Nc4ccc(N=Nc5ccc(S(=O)(=O)O)cc5)cc4)c(S(=O)(=O)O)cc3c2)c1
inactive: HCT-15 colon 108% | HT29 colon 99.1% | SNB-75 CNS 87.9% | SNB-19 CNS 106% | U251 CNS 109% | PC-3 prostate 91.9% | SK-MEL-5 melanoma 104% | UACC-62 melanoma 97.4% | LOX IMVI melanoma 101% | SK-MEL-28 melanoma 107%

C/C(=C\c1cnc(C)s1)[C@@H]1C[C@@H]2O[C@@H]2CCC[C@H](C)[C@H](O)[C@@H](C)C(=O)C(C)(C)[C@@H](O)CC(=O)O1
inactive: HCT-15 colon 23% | SNB-19 CNS 44% | U251 CNS 24.5% | PC-3 prostate 34.2% | SK-MEL-5 melanoma 34.3% | UACC-62 melanoma 51% | LOX IMVI melanoma 46.4% | SK-MEL-28 melanoma 75.1%
active: HT29 colon 8.92% | SNB-75 CNS -1.96%

CC(=O)OCC1OC(OC2C(COC(C)=O)OC(OCCC[S-])C(OC(C)=O)C2OC(C)=O)C(OC(C)=O)C(OC(C)=O)C1OC(C)=O.[Au+].c1ccc(CN2[CH-]N(Cc3ccccc3)C(c3ccccc3)=C2c2ccccc2)cc1 (stereo not given)
inactive: HCT-15 colon 25.6% | HT29 colon 15.7% | SNB-75 CNS 45.5% | SNB-19 CNS 23.2% | PC-3 prostate 17.7% | UACC-62 melanoma 13.4% | SK-MEL-28 melanoma 28.4%
active: U251 CNS 5.17% | SK-MEL-5 melanoma -12.6%

O=C1Nc2ccc(Cl)cc2/C1=N/c1nc(-c2ccc(Cl)cc2)cs1
inactive: HCT-15 colon 26.7% | SNB-75 CNS 26.2% | SNB-19 CNS 10.8% | SK-MEL-28 melanoma 16.3%
active: HT29 colon -0.232% | U251 CNS -3.58% | PC-3 prostate 2.97% | SK-MEL-5 melanoma 8.24% | UACC-62 melanoma -46.6%

O=CN1N=C(c2ccc(F)cc2)CC1c1cccc(Nc2ccnc3cc(C(F)(F)F)ccc23)c1 (stereo not given)
active: SK-MEL-5 melanoma -15.2%
inactive: HCT-15 colon 58% | HT29 colon 47.8% | SNB-75 CNS 92% | SNB-19 CNS 63.9% | U251 CNS 53.2% | PC-3 prostate 41.8% | UACC-62 melanoma 53.4% | SK-MEL-28 melanoma 82.2%

C#C[C@@]1(O)[C@@H](CO)O[C@@H](n2cnc3c(-c4ccccc4)ncnc32)[C@@H]1O
inactive: HCT-15 colon 98% | HT29 colon 101% | SNB-75 CNS 85.7% | SNB-19 CNS 112% | U251 CNS 104% | PC-3 prostate 95.5% | SK-MEL-5 melanoma 104% | UACC-62 melanoma 108% | SK-MEL-28 melanoma 111%

CCOC(=O)C1CCN(S(=O)(=O)/N=C2/NC(=O)NC2=C(Cl)Cl)CC1
active: HCT-15 colon -72.6% | HT29 colon -61.6% | U251 CNS -86.7% | UACC-62 melanoma -30.6% | SK-MEL-28 melanoma -8.67%
inactive: SNB-75 CNS 55.5% | SNB-19 CNS 16.8% | PC-3 prostate 17.7% | SK-MEL-5 melanoma 14.1%

N#CC(C#N)=C1NC(c2ccccc2)=C(c2ccccc2)C(c2ccccc2Cl)=C1C#N
inactive: HCT-15 colon 102% | HT29 colon 80.4% | SNB-75 CNS 107% | SNB-19 CNS 106% | U251 CNS 103% | PC-3 prostate 87.8% | SK-MEL-5 melanoma 105% | UACC-62 melanoma 102% | SK-MEL-28 melanoma 114%

COc1ccc(N(C)c2nc(Cl)nc3ccn(C)c23)cc1
inactive: HCT-15 colon 12.6% | SNB-75 CNS 56.8% | SNB-19 CNS 25.3% | PC-3 prostate 16.1% | UACC-62 melanoma 39.1% | SK-MEL-28 melanoma 49.2%
active: HT29 colon -2.47% | U251 CNS 3.67% | SK-MEL-5 melanoma -44.2%

CCOCc1nc2ccccc2c(=O)[nH]1
inactive: HCT-15 colon 97.2% | HT29 colon 95.9% | SNB-75 CNS 99.2% | SNB-19 CNS 101% | U251 CNS 102% | PC-3 prostate 95.2% | SK-MEL-5 melanoma 104% | UACC-62 melanoma 102% | SK-MEL-28 melanoma 106%

O=C(Nc1ccc(S(=O)(=O)NC2CCCCCC2)cc1)C(c1ccccc1)S(=O)(=O)c1ccc(F)cc1 (stereo not given)
active: HCT-15 colon 2.74% | HT29 colon -14.1% | SNB-75 CNS 3.64% | PC-3 prostate 7.69% | SK-MEL-5 melanoma -36.4% | UACC-62 melanoma -9.75% | SK-MEL-28 melanoma 1.46%
inactive: SNB-19 CNS 26.2% | U251 CNS 12.6%

COc1cc(-c2nn(-c3ccc(Br)cc3)cc2CO)ccc1O
inactive: HCT-15 colon 87.4% | HT29 colon 88.8% | SNB-75 CNS 87.7% | SNB-19 CNS 94% | U251 CNS 95.2% | PC-3 prostate 75% | SK-MEL-5 melanoma 94.1% | UACC-62 melanoma 78.9% | SK-MEL-28 melanoma 110%
